Data from PubChem BioAssay (NCI).
This is part of a sample that, as a whole, favours compounds with a hit. Of some 79,000 tested, about 15% had one in any assay. The source made the active and inactive calls. Cut-off read from the data, not from the text of the source: active = growth inhibition above about 70%; inactive = the rest.

Assay: NCI Yeast Anticancer Drug Screen. Data for the cln2 rad14 strain (AID 165);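 note: 0% = growth equal to vehicle treated cultures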
Conditions: S. cerevisiae cln2 rad14 strain, at 50.0 µM, active compounds read high
Method in brief: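 Relative to vehicle controls, growth inhibition of compound-treated cln2 rad14 yeast was recorded.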

Structure (SMILES)	growth inhibition
Cc1ccc2nc(N)nnc2c1	20.8% (inactive)
CC(CC(CCC(=O)O)(c1ccccc1)c1ccccc1)N(C)C (stereo not given)	-0.1% (inactive)
CCOC(=O)c1ccc(Nc2sc(C(=O)c3ccc(Br)cc3)c(N)c2C#N)cc1	20.3% (inactive)
CCCCNc1ccc(-c2ccc(NCCCC)cc2)cc1	-36.1% (inactive)
O=C(CCl)Nc1ccccc1SCc1cc(Cl)cc2c1OCOC2	22.9% (inactive)
NC(CSSCC(N)C(=O)O)C(=O)O (stereo not given)	4% (inactive)
C=CCNC(=S)N/C=C(/C(=O)c1ccccc1)c1ccccc1	-31.5% (inactive)
COC1C(=O)CCC2(CO2)C1(O)C1(C)OC1CCC(C)C (stereo not given)	-3.85% (inactive)
O=C(O)C1CSC(c2ccccc2)N1 (stereo not given)	3% (inactive)
CN(C)CCOC(=O)Nc1ccc(Cc2ccc(NC(=O)OCCN(C)C)cc2)cc1	8.25% (inactive)
CCCCN(C(=O)CC)c1ccccc1	-22.4% (inactive)
C=CCN1CCCC1=O	-18.6% (inactive)
CC(=O)NC(CCc1ccc(Cl)c(Cl)c1)c1cccc(O)c(=O)c1 (stereo not given)	63.7% (inactive)
CC(=O)N(C(C)=O)c1ccc(C)cc1	-9.75% (inactive)
CCNCC(C)(C)O	8.35% (inactive)
Cc1onc(-c2ccccc2Cl)c1C(=O)Cl	4.5% (inactive)
O=C(OCc1ccccc1)n1nnc2ccccc21	-17.2% (inactive)
CC(CCC#N)(CCC#N)C(=O)c1ccccc1	-38.3% (inactive)
COc1ccc(NNS(=O)(=O)O)cc1	-10.8% (inactive)
COc1cccc(C(=O)O)c1OC	3.75% (inactive)
